Source: PubChem BioAssay (Sanford-Burnham Center for Chemical Genomics)
Compounds with a hit are over-represented: about 3% of the library has one in this group of screens.
SENP6 inh = SENP6 protease inhibition; 1.8% of 330,000 active; Q9GZR1; AID 2599; inhibition, % at 10 µM; Recombinant SENP6 catalytic domain, aminoluciferin luminescence;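 active means inhibition above about 50% at the single tested dose, limit read from the data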;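 further: plate controls were DMSO wells with enzyme for no effect and DMSO wells lacking enzyme for full effect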
PPC-1+TRAIL kill = compounds killing PPC-1 cancer cells with TRAIL present (potentiator screen, no TRAIL-free arm). cell killing (% activity), % at 4 µM or 5 µM. PPC-1 cells + TRAIL, ATPLite viability luminescence. AID 1443. 0.41% of 220,000 active;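 active means cell killing above 50% in the first pass at 4 µM, then a duplicate retest at 5 µM averaging 50% or more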;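 further: plate controls were cells with TRAIL plus DMSO for no effect and medium-only wells lacking cells for full effect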
SENP8 block-1 = blocks human SENP8 cleavage of Nedd8 substrate; 0.64% of 360,000 active; inhibition, % at 20 µM; recombinant SENP8, Nedd8 substrate fluorescence; Q96LD8; in the data active means inhibition mostly above about 40%, no sharp cut-off; inactive means mostly below about 27%
Target sequence (Q96LD8 whole entry, looked up): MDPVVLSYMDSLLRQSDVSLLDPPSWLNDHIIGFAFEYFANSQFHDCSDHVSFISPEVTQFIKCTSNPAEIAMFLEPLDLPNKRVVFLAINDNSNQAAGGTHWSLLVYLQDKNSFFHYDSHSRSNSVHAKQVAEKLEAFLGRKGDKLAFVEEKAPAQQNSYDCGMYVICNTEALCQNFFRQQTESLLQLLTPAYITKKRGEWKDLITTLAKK
SENP7 inh = blocks the human protease SENP7 | Q9BQF6 | recombinant SENP7, Z-RLRGG-aminoluciferin luminescence, 40 min | inhibition, % at 5 µM | 1.5% of 330,000 active | AID 434973;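 active means inhibition above about 50% at the single test dose, limit read from the data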;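 further: plate controls were DMSO with enzyme for no effect and no enzyme buffer wells for full effect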
SENP8 block-2 = blocks the human protease SENP8; Q96LD8; purified SENP8, Z-RLRGG-aminoluciferin cleavage, luminescence; inhibition, % at 10 µM; 1.2% of 330,000 active; AID 2540; in the data active means inhibition above about 50%
C8 TRAIL sens = sensitizes caspase-8 expressing cells to TRAIL; NB7+C8 cells + TRAIL, ATPlite viability luminescence; inhibition (viability loss, TRAIL sensitization), % at 10 µM; 1% of 360,000 active;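 active means compounds causing at least 50% loss of cell viability in the single-dose screen, relative to plate controls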
SENP8 conf = confirmation of human SENP8 protease inhibitors; shares compounds with SENP7 inh; Recombinant SENP8, Z-RLRGG-aminoluciferin luminescence, 60 min; inhibition, % at 12.5 µM; 40% of 6,200 active; AID 488912;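 active means mean inhibition across replicates above about 50%, limit read from the data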
SENP6 confirm = confirmation of human SENP6 protease inhibitors; inhibition, % at 12.5 µM; 58% of 6,200 active; AID 488915; recombinant SENP6, Z-RLRGG-aminoluciferin luminescence; shares compounds with SENP7 inh
SENP7 conf = human SENP7 inhibition, confirmed. recombinant SENP7, Z-RLRGG-aminoluciferin luminescence, 40 min. 69% of 6,200 active. shares compounds with SENP7 inh. inhibition, % at 12.5 µM
Casp3 select = caspase-3 inhibition (SENP selectivity assay); inhibition, % at 12.5 µM; purified caspase-3, Z-DEVD-aminoluciferin luminescence, 60 min; 60% of 6,200 active; shares compounds with SENP7 inh;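 active means mean inhibition above about 50%, limit read from the data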;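 further: plate controls were enzyme with DMSO for no effect and wells without caspase-3 for full effect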
Target sequence (P42574 28-227 limits assumed): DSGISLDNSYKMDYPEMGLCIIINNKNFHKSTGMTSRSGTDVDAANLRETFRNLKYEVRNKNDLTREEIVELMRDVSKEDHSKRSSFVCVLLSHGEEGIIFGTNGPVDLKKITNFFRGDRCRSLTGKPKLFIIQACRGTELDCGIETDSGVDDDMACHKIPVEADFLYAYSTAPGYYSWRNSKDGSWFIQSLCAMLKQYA
Luc interf = interferes with luciferase luminescence in SENP counter-screen | shares compounds with SENP7 inh | Pre-incubated SENP8/Z-RLRGG-aminoluciferin, luciferase luminescence interference | inhibition, % at 12.5 µM | 39% of 6,200 active;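 active means mean inhibition above about 50% when retested at one dose, limit read from the data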;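 further: plate controls were DMSO wells with completed reaction for no effect and substrate without enzyme for full effect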
Starred values were filed as active, the others as inactive; i = inactive; . = not tested or not shown.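 How the source made its calls, unless noted: active means mean inhibition above about 50% in the one-dose retest (limit read from the data); inactive means the rest.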

SMILES	SENP6 inh	PPC-1+TRAIL kill	SENP8 block-1	SENP7 inh	SENP8 block-2	C8 TRAIL sens	SENP8 conf	SENP6 confirm	SENP7 conf	Casp3 select	Luc interf
O=C(Nc1ccc(N2CCCC2)c(Cl)c1)c1cccs1	26.4	40.6	-7.1	48.5	58.2*	26.8	79.3*	74.5*	92.1*	70.1*	62.2*
CNC(=O)COC(=O)c1cc(F)c(F)cc1Cl	0.5	11.7	23.8	7.5	0.5	0.4	.	.	.	.	.
O=C(COC(=O)c1n[nH]c(=O)c2ccccc12)Nc1ccccc1	-6.1	.	7.9	0.6	-0.4	19.3	.	.	.	.	.
COc1ccccc1CNC(=O)CN1C(=O)NC2(CCOc3ccccc32)C1=O (stereo unspecified)	-10.9	.	4.1	-0.8	-10.1	-15.6	.	.	.	.	.
c1ccc(C2=NNC(=NC3CC3)SC2)cc1	93.1*	32.7	10.0	93.1*	94.5*	17.3	96.5*	97.1*	102.4*	98.5*	95.4*
COc1ccccc1N1CCN(/N=C/c2ccccc2C(=O)O)CC1	9.7	.	14.4	-2.4	0.6	-11.0	.	.	.	.	.
O=C(CCCN1C(=O)/C(=C/c2cccc(Br)c2)SC1=S)N1CCOCC1	64.1*	.	9.0	10.2	27.3	23.5	33.1	58.3*	65.2*	10.8	26.4
COc1ccc(OC)c(Nc2cc3ccccc3c(=O)[nH]2)c1	94.5*	.	i	96.7*	88.1*	5.1	31.0	73.8*	41.1	10.8	-7.8
O=C(N=Nc1c(O)[nH]c2ccccc12)c1cccs1	81.9*	43.3	15.4	82.1*	66.5*	61.5*	51.9*	80.3*	93.0*	81.9*	20.1
COc1cccc(-c2nc(=S)c3c(o2)CCCC3)c1	65.0*	19.7	9.8	0.4	33.5	9.7	37.5	21.2	59.7*	28.5	25.3
Nc1ncnc2c1ncn2[C@@H]1O[C@H](CNCc2ccccc2OC2OC(CO)C(O)C(O)C2O)[C@@H](O)[C@H]1O (stereo partly specified)	.	.	6.5	-0.5	.	14.9	.	.	.	.	.
COc1ccc(-n2c(O)c(/C=N/NS(=O)(=O)c3cccc([N+](=O)[O-])c3)c3ccccc3c2=O)cc1OC	52.8*	13.9	-399.7	24.8	9.5	-3.5	9.7	19.3	-4.6	0.1	0.1
CC1(c2ccccc2)NC(=O)N(CC(=O)N2CCN(S(=O)(=O)c3c(F)cccc3F)CC2)C1=O (stereo unspecified)	4.2	.	7.0	1.7	6.0	1.6	.	.	.	.	.
CC(=C/c1ccccc1)/C=N/NC(=O)c1cccs1	83.3*	5.9	-21.5	79.4*	74.6*	58.0*	42.2	79.7*	95.8*	69.7*	34.3
CCOC1=C2CN(S(=O)(=O)c3ccc(C)cc3)[C@H](c3ccccc3)C[C@@H]2N(S(C)(=O)=O)[C@H](c2ccccc2)C1	.	.	11.6	.	.	-6.8	.	.	.	.	.
CN(c1ccc(C(=O)Nc2ccc3c(c2)OCCO3)cc1)S(C)(=O)=O	56.9*	36.2	10.5	-12.8	36.1	41.8	59.2*	57.3*	85.4*	82.1*	65.3*
COc1ccc(CN2CCC(C(=O)c3ccc(Cl)cc3)CC2)cc1	10.2	.	-5.3	-4.4	-3.6	-7.9	.	.	.	.	.
CC1=NCCN1CCNC(=O)Nc1cc(C)cc(C)c1	-16.4	10.0	31.4	8.2	5.3	-14.6	.	.	.	.	.
CCOC(=O)N1CCN(C(=O)c2noc3c2COc2ccccc2-3)CC1	60.9*	.	-3.3	53.7*	42.9	-5.9	43.5	38.0	77.6*	75.1*	24.8
CCCC(C)C(=O)Nc1nnc(CCc2ccccc2)s1 (stereo unspecified)	20.1	.	0.9	-0.4	9.9	-2.9	.	.	.	.	.
